# Reference: the supplement of paper PMC4466140
# Legend:
# Experiment in all cases: SPOT peptide array binding signal intensity (averaged, normalized) (arbitrary units (background-subtracted, floor 0; scale differs between SH3 domains)); higher = stronger binding of the SH3 domain to the peptide
# AgAbp1 = molecular target: AgAbp1
# In short: (§1)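 GST-fused SH3 domains, from four yeast species, were produced in E. coli BL21(DE3) and captured on glutathione Sepharose. Membranes of cellulose carrying synthetic 15-mer peptides, in which cysteines had been replaced by serines, were exposed to each domain at 10 μg/ml overnight at 4°C in TBS-based blocking buffer. After anti-GST antibody, an HRP anti-mouse secondary and luminol, spots were imaged and quantified using Genespotter. Binding signal is normalized and background-subtracted spot intensity, averaged over replicates, in arbitrary units that differ between domains.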
# AgBbc1 = molecular target: AgBbc1
# In short: as §1
# AgBem1-D1 = molecular target: AgBem1-D1
# In short: as §1
# AgBzz1-D1 = molecular target: AgBzz1-D1
# In short: as §1
# AgBzz1-D2 = molecular target: AgBzz1-D2
# In short: as §1
# AgCyk3 = molecular target: AgCyk3
# In short: as §1
# AgFus1 = molecular target: AgFus1
# In short: as §1
# AgHof1 = molecular target: AgHof1
# In short: as §1
# AgHse1 = molecular target: AgHse1
# In short: as §1
# AgLsb1 = molecular target: AgLsb1
# In short: as §1
# AgLsb4 = molecular target: AgLsb4
# In short: as §1
# AgMyo5 = molecular target: AgMyo5
# In short: as §1
# AgNbp2 = molecular target: AgNbp2
# In short: as §1
# AgRvs167 = molecular target: AgRvs167
# In short: as §1
# AgSho1 = molecular target: AgSho1
# In short: as §1
# AgSla1-D1-D2 = molecular target: AgSla1-D1-D2
# In short: as §1
# AgSla1-D3 = molecular target: AgSla1-D3
# In short: as §1
# CaAbp1-D1 = molecular target: CaAbp1-D1
# In short: as §1
# CaAbp1-D2 = molecular target: CaAbp1-D2
# In short: as §1
# CaBbc1 = molecular target: CaBbc1
# In short: as §1
# CaBem1-D1 = molecular target: CaBem1-D1
# In short: as §1
# CaBzz1-D1 = molecular target: CaBzz1-D1
# In short: as §1
# CaBzz1-D2 = molecular target: CaBzz1-D2
# In short: as §1
# CaCyk3 = molecular target: CaCyk3
# In short: as §1
# CaFus1 = molecular target: CaFus1
# In short: as §1
# CaHof1 = molecular target: CaHof1
# In short: as §1
# CaHse1 = molecular target: CaHse1
# In short: as §1
# CaLsb1 = molecular target: CaLsb1
# In short: as §1
# CaLsb4 = molecular target: CaLsb4
# In short: as §1
# CaMyo5 = molecular target: CaMyo5
# In short: as §1
# CaNbp2 = molecular target: CaNbp2
# In short: as §1
# CaRvs167 = molecular target: CaRvs167
# In short: as §1
# CaRvs167-3 = molecular target: CaRvs167-3
# In short: as §1
# CaSho1 = molecular target: CaSho1
# In short: as §1
# CaSla1-D1-D2 = molecular target: CaSla1-D1-D2
# In short: as §1
# CaSla1-D3 = molecular target: CaSla1-D3
# In short: as §1
# ScAbp1 = molecular target: ScAbp1
# In short: as §1
# ScBbc1 = molecular target: ScBbc1
# In short: as §1
# ScBem1-D1 = molecular target: ScBem1-D1
# In short: as §1
# ScBzz1-D1 = molecular target: ScBzz1-D1
# In short: as §1
# ScBzz1-D2 = molecular target: ScBzz1-D2
# In short: as §1
# ScCyk3 = molecular target: ScCyk3
# In short: as §1
# ScFus1 = molecular target: ScFus1
# In short: as §1
# ScHof1 = molecular target: ScHof1
# In short: as §1
# ScHse1 = molecular target: ScHse1
# In short: as §1
# ScLsb1 = molecular target: ScLsb1
# In short: as §1
# ScLsb2 = molecular target: ScLsb2
# In short: as §1
# ScLsb3 = molecular target: ScLsb3
# In short: as §1
# ScLsb4 = molecular target: ScLsb4
# In short: as §1
# ScMyo3 = molecular target: ScMyo3
# In short: as §1
# ScMyo5 = molecular target: ScMyo5
# In short: as §1
# ScNbp2 = molecular target: ScNbp2
# In short: as §1
# ScPex13 = molecular target: ScPex13
# In short: as §1
# ScRvs167 = molecular target: ScRvs167
# In short: as §1
# ScSho1 = molecular target: ScSho1
# In short: as §1
# ScSla1-D1-D2 = molecular target: ScSla1-D1-D2
# In short: as §1
# ScSla1-D3 = molecular target: ScSla1-D3
# In short: as §1
# SpAbp1-D1 = molecular target: SpAbp1-D1
# In short: as §1
# SpBbc1 = molecular target: SpBbc1
# In short: as §1
# SpBzz1-D1 = molecular target: SpBzz1-D1
# In short: as §1
# SpBzz1-D2 = molecular target: SpBzz1-D2
# In short: as §1
# SpCyk3 = molecular target: SpCyk3
# In short: as §1
# SpHof1 = molecular target: SpHof1
# In short: as §1
# SpHof1-2 = molecular target: SpHof1-2
# In short: as §1
# SpHof1-3 = molecular target: SpHof1-3
# In short: as §1
# SpHse1 = molecular target: SpHse1
# In short: as §1
# SpLsb1 = molecular target: SpLsb1
# In short: as §1
# SpLsb4 = molecular target: SpLsb4
# In short: as §1
# SpMyo1 = molecular target: SpMyo1
# In short: as §1
# SpNbp2 = molecular target: SpNbp2
# In short: as §1
# SpPex13 = molecular target: SpPex13
# In short: as §1
# SpRvs167 = molecular target: SpRvs167
# In short: as §1
# SpSla1-D1-D2 = molecular target: SpSla1-D1-D2
# In short: as §1
# SpSla1-D3 = molecular target: SpSla1-D3
# In short: as §1
binder,measurement,setting,value
TSFKGRPKPPKTLKH,SPOT peptide array binding signal intensity,AgAbp1,590
same,SPOT peptide array binding signal intensity,AgBbc1,17.8
same,SPOT peptide array binding signal intensity,AgBem1-D1,≤ 0
same,SPOT peptide array binding signal intensity,AgBzz1-D1,≤ 0
same,SPOT peptide array binding signal intensity,AgBzz1-D2,28
same,SPOT peptide array binding signal intensity,AgCyk3,≤ 0
same,SPOT peptide array binding signal intensity,AgFus1,3
same,SPOT peptide array binding signal intensity,AgHof1,22.5
same,SPOT peptide array binding signal intensity,AgHse1,65.5
same,SPOT peptide array binding signal intensity,AgLsb1,≤ 0
same,SPOT peptide array binding signal intensity,AgLsb4,20
same,SPOT peptide array binding signal intensity,AgMyo5,1.5
same,SPOT peptide array binding signal intensity,AgNbp2,≤ 0
same,SPOT peptide array binding signal intensity,AgRvs167,2
same,SPOT peptide array binding signal intensity,AgSho1,≤ 0
same,SPOT peptide array binding signal intensity,AgSla1-D1-D2,71
same,SPOT peptide array binding signal intensity,AgSla1-D3,5.5
same,SPOT peptide array binding signal intensity,CaAbp1-D1,1460
same,SPOT peptide array binding signal intensity,CaAbp1-D2,1380
same,SPOT peptide array binding signal intensity,CaBbc1,43.5
same,SPOT peptide array binding signal intensity,CaBem1-D1,≤ 0
same,SPOT peptide array binding signal intensity,CaBzz1-D1,80.5
same,SPOT peptide array binding signal intensity,CaBzz1-D2,67.8
same,SPOT peptide array binding signal intensity,CaCyk3,3
same,SPOT peptide array binding signal intensity,CaFus1,44.5
same,SPOT peptide array binding signal intensity,CaHof1,2.75
same,SPOT peptide array binding signal intensity,CaHse1,2.75
same,SPOT peptide array binding signal intensity,CaLsb1,≤ 0
same,SPOT peptide array binding signal intensity,CaLsb4,≤ 0
same,SPOT peptide array binding signal intensity,CaMyo5,2.5
same,SPOT peptide array binding signal intensity,CaNbp2,12
same,SPOT peptide array binding signal intensity,CaRvs167,0.833
same,SPOT peptide array binding signal intensity,CaRvs167-3,1.5
same,SPOT peptide array binding signal intensity,CaSho1,0.5
same,SPOT peptide array binding signal intensity,CaSla1-D1-D2,196
same,SPOT peptide array binding signal intensity,CaSla1-D3,≤ 0
same,SPOT peptide array binding signal intensity,ScAbp1,556
same,SPOT peptide array binding signal intensity,ScBbc1,≤ 0
same,SPOT peptide array binding signal intensity,ScBem1-D1,6.5
same,SPOT peptide array binding signal intensity,ScBzz1-D1,26
same,SPOT peptide array binding signal intensity,ScBzz1-D2,18
same,SPOT peptide array binding signal intensity,ScCyk3,≤ 0
same,SPOT peptide array binding signal intensity,ScFus1,≤ 0
same,SPOT peptide array binding signal intensity,ScHof1,8.5
same,SPOT peptide array binding signal intensity,ScHse1,542
same,SPOT peptide array binding signal intensity,ScLsb1,4.75
same,SPOT peptide array binding signal intensity,ScLsb2,≤ 0
same,SPOT peptide array binding signal intensity,ScLsb3,≤ 0
same,SPOT peptide array binding signal intensity,ScLsb4,≤ 0
same,SPOT peptide array binding signal intensity,ScMyo3,3
same,SPOT peptide array binding signal intensity,ScMyo5,≤ 0
same,SPOT peptide array binding signal intensity,ScNbp2,7
same,SPOT peptide array binding signal intensity,ScPex13,1.5
same,SPOT peptide array binding signal intensity,ScRvs167,≤ 0
same,SPOT peptide array binding signal intensity,ScSho1,71
same,SPOT peptide array binding signal intensity,ScSla1-D1-D2,63.5
same,SPOT peptide array binding signal intensity,ScSla1-D3,7
same,SPOT peptide array binding signal intensity,SpAbp1-D1,174
same,SPOT peptide array binding signal intensity,SpBbc1,0.5
same,SPOT peptide array binding signal intensity,SpBzz1-D1,207
same,SPOT peptide array binding signal intensity,SpBzz1-D2,≤ 0
same,SPOT peptide array binding signal intensity,SpCyk3,≤ 0
same,SPOT peptide array binding signal intensity,SpHof1,27
same,SPOT peptide array binding signal intensity,SpHof1-2,≤ 0
same,SPOT peptide array binding signal intensity,SpHof1-3,183
same,SPOT peptide array binding signal intensity,SpHse1,79
same,SPOT peptide array binding signal intensity,SpLsb1,2.5
same,SPOT peptide array binding signal intensity,SpLsb4,12.5
same,SPOT peptide array binding signal intensity,SpMyo1,≤ 0
same,SPOT peptide array binding signal intensity,SpNbp2,22
same,SPOT peptide array binding signal intensity,SpPex13,≤ 0
same,SPOT peptide array binding signal intensity,SpRvs167,2
same,SPOT peptide array binding signal intensity,SpSla1-D1-D2,3
same,SPOT peptide array binding signal intensity,SpSla1-D3,2
